PubChem BioAssay AID2252 (Southern Research Specialized Biocontainment Screening …, 2010)
Among all 2,300 compounds or so, about 1,500 (65%) were called active. The set was probably picked from earlier hits. A selection follows. A number with no mark means an inactive call. How the calls were made is not given here.

Assay: PubChem AID 2252;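 further: 100% = mean of untreated cell control wells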
Settings: THP-1 viability, CellTiter-Glo luminescence, 72 h; min viability: minimum viability across concentrations, active compounds read low, concentration not given here; series mostly up to 50 µM; viability: at the top concentration

Compound | viability
CC(C)C(NS(=O)(=O)c1cccc2nsnc12)C(=O)N1CCn2c1nc1ccccc12 (stereo not drawn) | 94.3%
O=S(=O)(Nc1cccc(-c2cn3c(n2)SCC3)c1)c1ccc(F)cc1F | 89.8%
CCOc1ccc(N2CC(C(=O)OCC(=O)NCc3ccccc3)CC2=O)cc1 (stereo not drawn) | 103% [at 25 µM]
O=C(NC(=S)Nc1c(F)cc(F)cc1Br)c1ccc2c(c1)OCCO2 | 94%
CCOC(=O)/C=C1/N(C)c2ccccc2C1(C)C | 97.1%
CCCCOc1ccc(CN2CCC(O)CC2)cc1 | 95.6%
CCO[C@H]1OC(C(=O)O)=C[C@@H](c2ccccc2)[C@@H]1CCCO | 93.8%
CCc1nc(SCC(=O)NCCc2ccccc2)c2c(=O)n(C)c(=O)n(C)c2n1 | 105%
C/C(=C\C(=O)OCCCCCCCCC(=O)O)C[C@@H]1OC[C@H](C[C@@H]2O[C@H]2[C@@H](C)[C@H](C)O)[C@@H](O)[C@H]1O | 96.7%
Cc1cc(C)n2nc(S(=O)(=O)Nc3c(Cl)cccc3Cl)nc2n1 | 104%
COc1cccc(OC)c1C(=O)Nc1ccc(N2CCN(S(C)(=O)=O)CC2)cc1 | 84.6%
O=C(c1ccccc1F)N1C(=O)c2cccc3cccc1c23 | 91.2%
CCc1cccc2c(C=C(C#N)C#N)cn(CC(=O)N3CCCCCC3)c12 | 103%
COc1ccc(-c2cc(C(=O)Nc3ccc(S(=O)(=O)Nc4onc(C)c4C)cc3)c3ccccc3n2)cc1OC | 96%
O=C1C(O)=C(O)C(=O)c2ccccc21 | 81.8%
Cc1cccc2cc(C(c3nnnn3Cc3ccccc3)N3CCN(C)CC3)c(=O)[nH]c12 (stereo not drawn) | 102%
O=C(C[n+]1cc(-c2ccc(Cl)cc2)n2c1CCC2)Nc1nc(-c2ccccc2)cs1 | 109%
C#CCOCCOCCOCCNc1nc(N2CCN(C(=O)[C@H](CCCCN)n3cc([C@@H](N)CO)nn3)CC2)nc(N2CCN(C(=O)[C@H](Cc3cc4ccccc4[nH]3)n3cc([C@@H](N)Cc4ccc(O)cc4)nn3)CC2)n1 | 91.4%
COc1ccc(-n2nnc3c(SCC(=O)N4CCCc5ccccc54)ncnc32)cc1 | 99.5%
CC(C)(C)SCCNC(=O)c1ccccc1 | 97.1%
Cc1cc(C)c2c(=O)[nH]c(SCC(=O)N3CCCCC3)nc2n1 | 87.6%

Compound | viability
CN(CC(=O)NCc1ccncc1)S(=O)(=O)c1ccccc1 | 95.6%
O=C(Nc1ccc2c(c1)OCCO2)C(=S)NCc1ccccc1 | 81.3%
CCN(CC)CCn1nc(C)nc1-c1ccccc1O | 95.7%
CCN(CC(=O)Nc1ccc(C(=O)OC)cc1)C1CCCCC1 | 97.9% [at 25 µM]
CC(=O)NS(=O)(=O)c1ccc(Nc2ccc([N+](=O)[O-])c3nonc23)cc1 | 93.8%
O=C(NC(CO)Cc1ccc([N+](=O)[O-])cc1)C(Cl)Cl (stereo not drawn) | 94%
C#CCOCCOCCOCCNc1nc(N2CCN(C(=O)[C@H](Cc3cc4ccccc4[nH]3)n3cc([C@@H](N)CC(C)C)nn3)CC2)nc(N2CCN(C(=O)[C@H](Cc3cc4ccccc4[nH]3)n3cc([C@@H](N)CC(C)C)nn3)CC2)n1 | 91.9%
COCCN1C(=O)C(=O)/C(=C(/O)c2cccc(OC)c2)C1c1ccncc1 (stereo not drawn) | 117%
Cc1cccc(NC(=O)CSc2nc3c([nH]c4ccccc43)c(=O)n2C)c1 | 87.8%
O=C(COc1ccc(Cl)cc1)Nc1cccc(-c2ccc3nncn3n2)c1 | 82.9%
CO[C@H]1/C=C/O[C@@]2(C)Oc3c(C)c(O)c4c(O)c(c(C=NN5CCN(C)CC5)c(O)c4c3C2=O)NC(=O)/C(C)=C\C=C\[C@H](C)[C@H](O)[C@@H](C)[C@@H](O)[C@@H](C)[C@H](OC(C)=O)[C@@H]1C | 81.3%
CCOC(=O)c1ccc(NC(=O)c2cc3c(s2)CCC3)cc1 | 89%
CCC1(CC)C(=O)NC(=O)NC1=Nc1cccc(OC)c1 | 105%
CCOc1ccc2nnnn2n1 | 96.2%
CCCCC(=O)Nc1ccc(F)c(Cl)c1 | 90.9%
Clc1ccc(Cn2cc(Br)cn2)cc1Cl | 85.3%
CCOC(=O)CSc1nc(-c2ccccc2)nc2ccccc12 | 103%
COc1ccccc1NC(=O)Cn1c(=O)n(CCc2c[nH]c3ccccc23)c(=O)c2cccnc21 | 92%
c1ccc(N2CCN(c3nc4ccccc4[nH]3)CC2)nc1 | 88.5%
C=CCOc1ccc(-c2n[nH]c(=S)o2)cc1 | 99.7%
C=CC1=C(C(=O)O)N2C(=O)[C@@H](NC(=O)/C(=N\O)c3csc(N)n3)[C@H]2SC1 (stereo in doubt) | 92.6%

Compound | viability
COc1ccc(/C=N/NC(=O)c2cccnc2)cc1 | 91.8%
Cc1ccc2cc(-c3noc(C4CCCO4)n3)c(=O)[nH]c2c1 (stereo not drawn) | 93.5%
CCOc1ccc(NC(N)=O)cc1 | 103%
Clc1ccc(OCc2nn3c(C4CCCCC4)nnc3s2)c(Cl)c1 | 86.5% [at 25 µM]
COc1ccccc1CNC(=O)COC(=O)CCC(=O)c1cccs1 | 102%
O=c1c2ccccc2ncn1Cc1ccc(Cl)cc1 | 81.6%
COc1nc(N(C#N)CC(N)=O)nc(N2CCCC2)n1 | 89.8%
Cc1ccc(-c2c(C)n([O-])c3c([n+]2=O)CCCC3)o1 | 116%
O=S(=O)(c1ccccc1)c1nc(-c2cccs2)oc1NCC1CCCO1 (stereo not drawn) | 81.2%
C#CCOCCOCCOCCNc1nc(N2CCN(C(=O)C(Cc3cc4ccccc4[nH]3)n3cc(C(N)C(C)CC)nn3)CC2)nc(N2CCN(C(=O)C(Cc3cc4ccccc4[nH]3)n3cc(C(N)C(C)CC)nn3)CC2)n1 (stereo not drawn) | 92.1%
CC[C@H]1OC(=O)[C@H](C)[C@@H](O[C@H]2C[C@@](C)(OC)[C@@H](O)[C@H](C)O2)[C@H](C)[C@@H](O[C@@H]2O[C@H](C)C[C@H](N(C)C)[C@H]2O)[C@](C)(OC)C[C@@H](C)C(=O)[C@H](C)[C@@H](O)[C@]1(C)O | 90.7% [at 25 µM]
CCOC(=O)Cc1[nH]nc2c1C(c1ccoc1)C(C#N)=C(N)O2 (stereo not drawn) | 89.2%
O/N=C/c1ccc(OCc2ccccc2)c(Cl)c1 | 96.7% [at 25 µM]
C#CCOCCOCCOCCNc1nc(N2CCN(C(=O)[C@H](Cc3ccc(O)cc3)n3cc([C@@H](N)CC(C)C)nn3)CC2)nc(N2CCN(C(=O)[C@H](Cc3cc4ccccc4[nH]3)n3cc([C@@H](N)CC(C)C)nn3)CC2)n1 | 97.2%
Cc1ncc([N+](=O)[O-])n1CC(=O)NC1CCCC1 | 101%
Cc1ccc(N(C(=O)c2sc(C)nc2C)C(C(=O)NCc2ccco2)c2ccccc2)cc1 (stereo not drawn) | 82.3%
CCOC(=O)c1ccc(CNCc2ccc(Br)cc2)cc1 | 83.4%
Cc1cc(C)cc(NC(=O)C(Sc2nnc(C)c(=O)[nH]2)c2ccccc2)c1 (stereo not drawn) | 101%
Nc1ccc(S(=O)(=O)Nc2nccs2)cc1 | 92.6%
CC(C)c1cc(C(=O)Nc2ccc3c(c2)OCO3)no1 | 82.2%
CC1Cc2ccccc2N1C(=O)CN1C(=O)C(=O)N(Cc2ccccc2)C1=O (stereo not drawn) | 108%
